This note sets out measurements from PubChem BioAssay (NCI).

About 83,000 compounds went through this panel and 20% of them were active in at least one assay; those are over-represented in the sample as a whole.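 Percent growth is the endpoint: 0 to 100 indicates growth inhibition (40 means 60% inhibition), 0 means no net growth, and negative values indicate cell death.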 Unmarked numbers belong to inactive results. Active and inactive are the calls of the source. The calls were made as follows: active = growth percent below 10; inactive = the rest.

The assay deals with MDA-MB-468 breast. Kind of assay: NCI-60 one-dose screen, 48 h (100 = growth as untreated, 0 = no growth, -100 = all killed). The following applies: 10 µM unless noted.
In the case of `O=C(/C=C/c1ccc[nH]1)c1ccc(-n2ccc(C(F)(F)F)n2)c(F)c1`, the growth is 60.4%.

For `Cn1cc(-c2nc(-c3c[nH]c4ccncc34)cs2)c2cc(F)ccc21`, the growth was -72.8% (active).

In the case of `COc1ccc(NC(=O)c2ccc3c(c2)nc(-c2ccc(Cl)cc2)n3-c2cc(C(C)(C)C)[nH]n2)cc1`, the growth is 87.5%.

With `Clc1ccc(N/N=C/c2ccccn2)nc1`, the growth is -48.3% (active).

Regarding `COc1ccc(Nc2nc(N/N=C/c3ccc(O)cc3)nc(Nc3ccc([N+](=O)[O-])cc3)n2)cc1`, the growth is 117%.

For the compound `COc1cc([C@@H]2c3cc4c(cc3[C@H](O)[C@H]3COC(=O)[C@H]23)OCO4)cc(OC)c1OC`, the growth was -17.5% (active).

Consider `O=C(O)COc1ccc(OCC(=O)O)cc1`, for which the growth was 2.23% (active).

As to `C#Cc1cccc(Nc2nc3ccc([N+](=O)[O-])cc3nc2Nc2cccc(C#C)c2)c1`, the growth was -45.9% (active).

As to `COc1ccc(-c2cc(-c3ccc(Nc4nc(Nc5ccccc5)nc(Nc5ccc(Cl)cc5)n4)cc3)nc(N)c2C#N)cc1`, the growth is -31.1% (active).

`CC1(C)c2[nH]c3ccccc3c2C[C@]2(C)[C@H]3C(=O)C=C4[C@@H]5C[C@@](C)(C(N)=O)CC[C@]5(C)CC[C@@]4(C)[C@]3(C)CC[C@@H]12`: the growth was 56.4%.

In the case of `O=S(=O)(NCCCNc1nccc(-c2[nH]c(-c3ccccc3)nc2-c2ccc(Cl)c(O)c2)n1)c1ccc(Br)cc1`, the growth was 25.9%.

For the compound `C/C(=C(/c1ccc(Cl)cc1)c1ccc(OCCN2CCCCCC2)cc1)c1ccccc1`, the growth was 72.5%.

With `COC(=O)[C@]12CCC(C)(C)C[C@H]1[C@H]1/C(=N/OCCc3nn[nH]n3)C[C@@H]3[C@@]4(C)CC[C@H](OC(C)=O)C(C)(C)[C@@H]4CC[C@@]3(C)[C@]1(C)CC2`, the growth was 17.3%.

As for `CCN(CC)c1ccc(/C=C\C(=O)c2ccc(NC(C)=O)cc2)cc1`, the growth is 10.7%.

For the compound `COc1ccc2[nH]c(=O)c(/C=C/C(=O)c3ccc(Nc4nccc(-c5ccc6ccccc6c5)n4)cc3)cc2c1`, the growth was 103%.

On to `COc1cccc(OC(=O)c2ccccc2)c1OC(=O)c1ccccc1`, for which the growth was 39.4%.

For `CC(=O)c1ccc(-n2c(-c3cc(-c4ccsc4)n[nH]3)n[nH]c2=S)cc1`, the growth was 97.3%.

As for `O=C1/C(=C/c2ccccc2F)CNC/C1=C\c1ccccc1F`, the growth is -59.7% (active).

`c1cc(OCCN2CCCC2)ccc1CNc1ccc2nc(CCC3CCCCC3)[nH]c2c1`: the growth is 43.6%.

Consider `N#C/C(=C/c1ccc([N+](=O)[O-])cc1)n1nnc2cc(F)c(F)cc21`, for which the growth was 19.8%.

Take `Cc1[nH]nc2ncc(C#Cc3cncc(C(=O)Nc4ccc(CN5CCN(C)CC5)c(C(F)(F)F)c4)c3)cc12`: the growth was 26.1%.

For the compound `COc1cc(Cc2cc(-c3ccc(Cl)cc3)n[nH]c2=O)ccc1O`, the growth is 73.9%.

Turning to `COc1ccc(/C=C2\N=C(c3ccccc3)N(C(=O)c3ccccc3O)NC2=O)cc1`, the growth was 106%.

On to `Fc1cccc(CNc2c3ccccc3nc3ccccc23)c1`, for which the growth was 0.607% (active).

Turning to `O=C1C(Cl)=C(Cl)C(Cl)(Cl)C(Cl)C1(Cl)Cl` (stereo not given), the growth was 115%.

With `O=C1c2cc3c(cc2-c2c1c1ccc(F)cc1c(=O)n2C[C@H](O)[C@@H](O)[C@H](O)CO)OCO3`, the growth is -45.2% (active).

On to `Fc1ccc(-c2nnc(-c3c(-c4ccc(F)cc4)nc4ccccn34)o2)cc1`, for which the growth is 92.5%.

For `O=C(NO)c1ccc(Cn2c(=O)n(CCc3ccccc3)c(=O)c3ccccc32)cc1`, the growth was 40.9%.

On to `O=c1[nH]c2ccccc2cc1-c1nc2ccc(Cl)cc2[nH]1`, for which the growth was 60.7%.

Regarding `CC(=O)OCc1cc(-c2nc3ccccc3[nH]c2=O)nn1-c1ccc(Cl)cc1`, the growth is 89.3%.

As to `O=C(NCc1ccc(Cn2c(=O)sn(-c3ccc(Cl)cc3)c2=O)cc1)OCc1ccc2c(Cl)cc(Cl)c(O)c2n1`, the growth was 45.4%.

For the compound `CCOc1ccccc1-c1cc(-c2cccs2)c(C#N)c(=O)[nH]1`, the growth is 2.06% (active).

Consider `COc1c(O)cc2oc3cc(O)c(CC=C(C)C)c(O)c3c(=O)c2c1CC=C(C)C`, for which the growth was 71.2%.

For `COc1ccc(/C=C2\CS(=O)(=O)C/C(=C\c3ccc(OC)cc3)C2=O)cc1`, the growth is -85.3% (active).

For `Cc1nc(/N=C(\N)NC(=O)Nc2cccc(Cl)c2)sc1C`, the growth is 55.2%.

Consider `O=c1oc2ccccc2cc1-c1nn(-c2ccccc2)cc1-c1nn[nH]n1`, for which the growth was 104%.

On to `C[C@@H](Nc1c(C#N)cnc2ccc(-c3cnc(Cl)c(NS(C)(=O)=O)c3)cc12)c1ccccc1`, for which the growth was -36% (active).

For the compound `O=C(Nc1ccc(-c2nc(-c3cccc(O)c3)c(-c3ccnc(Br)c3)[nH]2)cc1)c1ccccc1`, the growth is 7.45% (active).

Take `C[C@@H]1CC2C3CCC4=CC(=O)C=C[C@]4(C)[C@@]3(Cl)[C@@H](O)C[C@]2(C)[C@@]1(OC(=O)c1ccco1)C(=O)CCl` (stereo not given in full): the growth is 104%.

On to `O=C(CCl)c1ccc2c(c1)CCCC2`, for which the growth is 116%.
